The supplement of paper PMC11732987, “Enantioselective OTUD7B fragment discovery through chemoproteomics screening and high-throughput optimisation” (Communications Chemistry, 2025)
Values without a mark were called inactive.

Legend:
Assay in all cases: log2 ratio of Biotin-Ahx-Ub-VS probe labelling (fragment/DMSO); higher = less target engagement (more negative = stronger competition), active = hit call of the paper (q ≤ 0.05, log2 ratio ≤ -1)
Conditions in all cases: compound concentration: 200 uM; treatment time: 3 h
[1] = target: USP9X (UniProt Q93008)
Summary of the method: (§1)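 In triplicate, 495 µg of HEK293T lysate per sample was incubated with fragment at 200 µM or vehicle for 3 h. Biotin-Ahx-Ub-VS was then added to 0.5 µM final for 1 h, and labelled DUBs were captured with NeutrAvidin, digested with LysC and trypsin, and measured by diaPASEF LC-MS/MS. Data are average log2 fragment/vehicle ratios by unpaired t-test from global-median-normalised Spectronaut label-free quantities, restricted to proteins with ≥2 unique peptides.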

[2] = target: UniProt O00487
Summary of the method: as §1

[3] = target: UniProt O00507
Summary of the method: as §1

[4] = target: UniProt P51784
Summary of the method: as §1

[5] = target: T1, UniProt Q5T2D3
T1 sequence (whole entry): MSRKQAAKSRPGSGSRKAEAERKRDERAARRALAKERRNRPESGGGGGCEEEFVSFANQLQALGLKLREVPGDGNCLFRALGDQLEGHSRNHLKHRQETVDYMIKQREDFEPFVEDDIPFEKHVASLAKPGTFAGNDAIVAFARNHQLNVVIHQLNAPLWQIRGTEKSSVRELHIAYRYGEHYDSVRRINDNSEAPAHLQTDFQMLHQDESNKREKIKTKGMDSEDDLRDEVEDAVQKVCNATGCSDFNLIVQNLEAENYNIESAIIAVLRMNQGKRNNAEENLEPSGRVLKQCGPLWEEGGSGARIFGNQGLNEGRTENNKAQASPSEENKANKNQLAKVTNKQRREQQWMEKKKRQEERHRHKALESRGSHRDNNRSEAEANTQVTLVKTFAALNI
Summary of the method: as §1

[6] = target: T2, UniProt Q8TE49
T2 sequence (whole entry): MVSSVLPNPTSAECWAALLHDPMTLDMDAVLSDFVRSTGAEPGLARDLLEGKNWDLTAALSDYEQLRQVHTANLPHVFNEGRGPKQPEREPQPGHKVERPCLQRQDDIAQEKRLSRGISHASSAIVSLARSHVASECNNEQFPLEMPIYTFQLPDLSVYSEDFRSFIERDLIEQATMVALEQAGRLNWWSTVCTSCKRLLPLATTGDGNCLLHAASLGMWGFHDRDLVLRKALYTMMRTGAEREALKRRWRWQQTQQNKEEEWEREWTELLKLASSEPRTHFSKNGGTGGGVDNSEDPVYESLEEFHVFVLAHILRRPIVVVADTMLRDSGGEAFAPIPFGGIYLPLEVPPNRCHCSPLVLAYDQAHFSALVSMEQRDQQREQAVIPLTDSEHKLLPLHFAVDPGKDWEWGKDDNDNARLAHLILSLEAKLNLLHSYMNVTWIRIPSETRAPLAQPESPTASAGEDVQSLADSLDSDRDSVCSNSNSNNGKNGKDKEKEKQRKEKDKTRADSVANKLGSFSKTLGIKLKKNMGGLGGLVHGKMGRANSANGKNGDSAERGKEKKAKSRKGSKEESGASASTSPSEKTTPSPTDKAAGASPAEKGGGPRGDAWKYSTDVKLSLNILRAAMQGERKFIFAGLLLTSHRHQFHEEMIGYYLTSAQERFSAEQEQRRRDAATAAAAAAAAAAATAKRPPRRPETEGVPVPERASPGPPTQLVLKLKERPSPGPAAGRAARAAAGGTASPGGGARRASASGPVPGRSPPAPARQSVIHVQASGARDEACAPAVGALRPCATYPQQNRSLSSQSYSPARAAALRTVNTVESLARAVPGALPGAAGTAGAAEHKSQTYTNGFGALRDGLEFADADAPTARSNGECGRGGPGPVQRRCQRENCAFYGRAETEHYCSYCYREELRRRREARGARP
Summary of the method: as §1

[7] = target: T3, UniProt Q9P2H5
T3 sequence (whole entry): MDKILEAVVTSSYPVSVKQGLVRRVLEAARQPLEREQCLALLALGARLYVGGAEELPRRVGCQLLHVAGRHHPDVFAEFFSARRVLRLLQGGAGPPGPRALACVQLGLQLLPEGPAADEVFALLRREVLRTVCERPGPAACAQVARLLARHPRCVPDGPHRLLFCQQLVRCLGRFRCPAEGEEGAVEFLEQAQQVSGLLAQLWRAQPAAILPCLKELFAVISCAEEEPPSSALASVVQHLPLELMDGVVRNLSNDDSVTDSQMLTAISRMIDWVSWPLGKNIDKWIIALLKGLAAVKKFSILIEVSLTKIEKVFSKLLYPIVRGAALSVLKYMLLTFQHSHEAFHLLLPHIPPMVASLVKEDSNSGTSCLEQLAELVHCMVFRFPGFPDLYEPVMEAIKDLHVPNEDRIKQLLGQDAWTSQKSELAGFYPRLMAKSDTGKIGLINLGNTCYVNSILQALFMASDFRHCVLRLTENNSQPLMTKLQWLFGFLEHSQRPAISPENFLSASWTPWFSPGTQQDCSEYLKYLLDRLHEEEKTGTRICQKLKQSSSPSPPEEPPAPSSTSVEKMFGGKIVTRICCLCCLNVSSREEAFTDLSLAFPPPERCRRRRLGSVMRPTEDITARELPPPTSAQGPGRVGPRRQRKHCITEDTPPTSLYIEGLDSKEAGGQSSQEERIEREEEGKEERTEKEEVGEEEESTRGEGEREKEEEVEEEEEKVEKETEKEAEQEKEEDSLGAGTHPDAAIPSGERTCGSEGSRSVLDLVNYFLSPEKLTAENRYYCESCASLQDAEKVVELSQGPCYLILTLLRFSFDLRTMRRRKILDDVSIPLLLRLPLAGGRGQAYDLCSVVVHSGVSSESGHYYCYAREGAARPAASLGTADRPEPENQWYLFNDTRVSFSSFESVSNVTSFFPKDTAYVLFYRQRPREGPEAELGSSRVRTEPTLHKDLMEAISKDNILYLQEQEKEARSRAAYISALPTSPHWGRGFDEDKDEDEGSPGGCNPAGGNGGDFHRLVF
Summary of the method: as §1

[8] = target: T4, UniProt Q9UGI0
T4 sequence (whole entry): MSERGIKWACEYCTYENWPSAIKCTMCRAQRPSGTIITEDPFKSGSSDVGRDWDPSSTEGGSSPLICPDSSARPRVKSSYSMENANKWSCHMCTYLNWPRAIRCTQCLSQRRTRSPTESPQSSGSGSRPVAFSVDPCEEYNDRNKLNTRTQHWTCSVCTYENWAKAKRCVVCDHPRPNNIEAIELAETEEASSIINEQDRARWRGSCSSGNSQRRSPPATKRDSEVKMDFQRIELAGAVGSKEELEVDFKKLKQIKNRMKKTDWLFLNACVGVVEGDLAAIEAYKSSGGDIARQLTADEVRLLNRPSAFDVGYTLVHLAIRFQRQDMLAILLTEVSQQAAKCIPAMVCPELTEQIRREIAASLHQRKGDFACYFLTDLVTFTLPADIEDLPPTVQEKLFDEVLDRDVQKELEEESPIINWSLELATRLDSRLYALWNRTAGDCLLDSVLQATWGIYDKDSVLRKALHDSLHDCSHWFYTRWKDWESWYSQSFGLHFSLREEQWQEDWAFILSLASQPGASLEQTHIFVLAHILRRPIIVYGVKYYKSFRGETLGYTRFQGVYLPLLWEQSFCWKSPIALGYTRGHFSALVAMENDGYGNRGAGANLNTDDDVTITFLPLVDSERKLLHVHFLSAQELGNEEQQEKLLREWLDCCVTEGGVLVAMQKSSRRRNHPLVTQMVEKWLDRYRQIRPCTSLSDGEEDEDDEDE
Summary of the method: as §1

[9] = target: T5, YOD1 (UniProt Q5VVQ6)
T5 sequence (whole entry): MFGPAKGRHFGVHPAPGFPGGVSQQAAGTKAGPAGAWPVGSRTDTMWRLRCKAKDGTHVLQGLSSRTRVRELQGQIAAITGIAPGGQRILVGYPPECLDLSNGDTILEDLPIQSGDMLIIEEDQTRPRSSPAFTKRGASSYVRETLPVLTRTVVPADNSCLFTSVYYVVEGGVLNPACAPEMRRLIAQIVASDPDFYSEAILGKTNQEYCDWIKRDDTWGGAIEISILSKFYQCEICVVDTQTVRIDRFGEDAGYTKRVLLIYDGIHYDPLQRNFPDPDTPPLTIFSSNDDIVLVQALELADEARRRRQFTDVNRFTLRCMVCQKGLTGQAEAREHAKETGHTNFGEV
Summary of the method: as §1

Chain of UniProt O00507 (O00507 whole entry): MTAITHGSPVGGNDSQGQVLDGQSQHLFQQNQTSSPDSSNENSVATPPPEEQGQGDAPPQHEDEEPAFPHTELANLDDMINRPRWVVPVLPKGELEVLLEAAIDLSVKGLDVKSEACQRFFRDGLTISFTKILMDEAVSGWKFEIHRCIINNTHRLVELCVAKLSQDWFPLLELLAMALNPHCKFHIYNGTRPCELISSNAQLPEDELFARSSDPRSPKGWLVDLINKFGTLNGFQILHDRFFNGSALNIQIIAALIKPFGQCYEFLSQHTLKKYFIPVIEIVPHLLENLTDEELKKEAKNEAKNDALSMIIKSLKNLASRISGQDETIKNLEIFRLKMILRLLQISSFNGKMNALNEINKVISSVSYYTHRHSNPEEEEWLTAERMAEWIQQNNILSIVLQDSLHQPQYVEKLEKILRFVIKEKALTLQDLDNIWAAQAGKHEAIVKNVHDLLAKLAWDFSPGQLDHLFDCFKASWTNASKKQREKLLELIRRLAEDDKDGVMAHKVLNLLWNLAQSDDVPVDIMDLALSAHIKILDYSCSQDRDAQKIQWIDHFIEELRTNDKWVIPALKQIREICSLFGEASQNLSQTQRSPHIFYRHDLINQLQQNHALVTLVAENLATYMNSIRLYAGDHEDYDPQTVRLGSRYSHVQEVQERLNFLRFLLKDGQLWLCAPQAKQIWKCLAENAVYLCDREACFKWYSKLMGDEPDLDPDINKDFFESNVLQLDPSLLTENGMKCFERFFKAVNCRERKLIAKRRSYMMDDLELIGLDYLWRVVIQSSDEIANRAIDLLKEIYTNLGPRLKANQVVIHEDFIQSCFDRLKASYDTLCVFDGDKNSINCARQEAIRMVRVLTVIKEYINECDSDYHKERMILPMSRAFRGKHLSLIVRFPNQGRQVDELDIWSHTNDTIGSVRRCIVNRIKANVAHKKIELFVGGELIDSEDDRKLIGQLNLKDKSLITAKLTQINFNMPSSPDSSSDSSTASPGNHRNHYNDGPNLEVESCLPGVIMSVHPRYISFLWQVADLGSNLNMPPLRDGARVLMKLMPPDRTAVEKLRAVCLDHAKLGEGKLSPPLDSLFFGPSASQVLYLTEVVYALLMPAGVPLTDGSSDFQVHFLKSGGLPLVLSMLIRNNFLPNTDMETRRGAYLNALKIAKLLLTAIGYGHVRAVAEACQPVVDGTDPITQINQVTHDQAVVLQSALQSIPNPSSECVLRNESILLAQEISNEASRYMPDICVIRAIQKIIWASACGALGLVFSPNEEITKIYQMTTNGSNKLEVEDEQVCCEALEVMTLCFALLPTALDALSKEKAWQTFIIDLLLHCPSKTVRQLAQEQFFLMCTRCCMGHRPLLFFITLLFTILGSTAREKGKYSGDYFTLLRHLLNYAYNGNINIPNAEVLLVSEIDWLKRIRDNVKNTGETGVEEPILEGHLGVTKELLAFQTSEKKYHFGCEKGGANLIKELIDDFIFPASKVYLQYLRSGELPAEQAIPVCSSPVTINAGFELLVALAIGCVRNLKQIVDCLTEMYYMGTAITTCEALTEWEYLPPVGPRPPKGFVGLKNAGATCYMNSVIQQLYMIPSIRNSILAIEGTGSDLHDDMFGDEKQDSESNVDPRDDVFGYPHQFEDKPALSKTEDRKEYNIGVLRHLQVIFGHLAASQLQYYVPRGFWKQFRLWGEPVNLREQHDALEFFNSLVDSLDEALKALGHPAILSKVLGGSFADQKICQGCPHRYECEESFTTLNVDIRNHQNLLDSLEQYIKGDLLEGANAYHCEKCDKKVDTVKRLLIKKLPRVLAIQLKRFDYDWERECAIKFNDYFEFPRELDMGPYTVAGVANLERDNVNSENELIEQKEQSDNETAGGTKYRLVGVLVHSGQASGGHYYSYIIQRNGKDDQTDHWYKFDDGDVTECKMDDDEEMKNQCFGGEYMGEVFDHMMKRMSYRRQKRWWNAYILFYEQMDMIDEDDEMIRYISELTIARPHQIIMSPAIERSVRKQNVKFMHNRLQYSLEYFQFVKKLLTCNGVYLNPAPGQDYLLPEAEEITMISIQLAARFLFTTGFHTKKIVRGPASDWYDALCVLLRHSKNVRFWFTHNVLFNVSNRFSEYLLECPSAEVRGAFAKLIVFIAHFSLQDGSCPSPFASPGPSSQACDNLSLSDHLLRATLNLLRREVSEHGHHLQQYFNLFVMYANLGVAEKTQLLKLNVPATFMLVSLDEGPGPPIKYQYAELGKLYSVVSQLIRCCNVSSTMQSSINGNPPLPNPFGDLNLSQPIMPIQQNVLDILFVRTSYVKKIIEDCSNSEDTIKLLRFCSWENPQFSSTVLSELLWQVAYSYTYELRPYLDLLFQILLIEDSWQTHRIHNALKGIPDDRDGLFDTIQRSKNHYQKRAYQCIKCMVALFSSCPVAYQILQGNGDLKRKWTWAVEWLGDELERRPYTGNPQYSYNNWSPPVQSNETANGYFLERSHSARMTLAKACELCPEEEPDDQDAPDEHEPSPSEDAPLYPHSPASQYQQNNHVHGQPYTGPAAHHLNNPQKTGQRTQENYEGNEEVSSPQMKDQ
Chain of UniProt O00487 (O00487 whole entry): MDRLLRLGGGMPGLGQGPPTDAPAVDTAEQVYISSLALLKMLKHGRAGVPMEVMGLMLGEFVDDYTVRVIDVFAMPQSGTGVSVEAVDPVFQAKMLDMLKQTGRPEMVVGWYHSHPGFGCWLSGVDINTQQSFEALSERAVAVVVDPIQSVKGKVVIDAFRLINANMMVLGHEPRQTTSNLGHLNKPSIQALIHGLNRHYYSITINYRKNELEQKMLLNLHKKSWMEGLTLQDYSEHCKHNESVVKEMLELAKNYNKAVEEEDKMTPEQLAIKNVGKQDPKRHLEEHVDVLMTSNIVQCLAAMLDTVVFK
Chain of UniProt P51784 (P51784 whole entry): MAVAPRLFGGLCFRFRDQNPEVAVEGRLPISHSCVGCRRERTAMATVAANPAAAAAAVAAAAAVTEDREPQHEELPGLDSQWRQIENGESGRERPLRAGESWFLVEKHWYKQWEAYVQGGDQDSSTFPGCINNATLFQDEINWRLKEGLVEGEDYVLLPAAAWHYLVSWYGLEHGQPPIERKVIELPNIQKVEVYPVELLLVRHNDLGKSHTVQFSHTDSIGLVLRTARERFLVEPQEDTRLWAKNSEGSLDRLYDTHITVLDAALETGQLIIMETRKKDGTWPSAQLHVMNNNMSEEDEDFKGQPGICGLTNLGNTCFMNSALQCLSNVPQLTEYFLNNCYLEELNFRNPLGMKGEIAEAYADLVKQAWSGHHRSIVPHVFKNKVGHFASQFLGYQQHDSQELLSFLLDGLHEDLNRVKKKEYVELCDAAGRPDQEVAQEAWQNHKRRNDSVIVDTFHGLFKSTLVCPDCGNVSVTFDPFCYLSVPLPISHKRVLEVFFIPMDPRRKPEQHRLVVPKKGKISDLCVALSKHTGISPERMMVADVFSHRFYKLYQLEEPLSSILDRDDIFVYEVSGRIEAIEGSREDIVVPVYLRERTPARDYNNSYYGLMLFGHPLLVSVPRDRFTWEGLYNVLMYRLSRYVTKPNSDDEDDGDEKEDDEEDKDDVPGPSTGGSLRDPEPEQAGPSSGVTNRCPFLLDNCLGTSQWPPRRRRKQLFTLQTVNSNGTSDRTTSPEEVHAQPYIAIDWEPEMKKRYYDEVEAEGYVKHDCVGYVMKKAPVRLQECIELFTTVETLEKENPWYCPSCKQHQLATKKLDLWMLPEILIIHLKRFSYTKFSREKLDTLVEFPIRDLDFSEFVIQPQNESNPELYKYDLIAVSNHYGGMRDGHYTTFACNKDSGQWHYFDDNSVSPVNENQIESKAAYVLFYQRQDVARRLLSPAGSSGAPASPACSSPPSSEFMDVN

With `Cl.O=C(CCl)N1CCc2ncncc2C1` the “log2 ratio of Biotin-Ahx-Ub-VS probe labelling” value (shortened to “log2 ratio”) [1] was -0.425, the “log2 ratio” value [2] was -0.0759 and the “log2 ratio” value [3] was -0.362. The “log2 ratio” value [4] was 0.0954, the “log2 ratio” value [5] was -0.274 and the “log2 ratio” value [6] was -0.964. The “log2 ratio” value [7] was -0.288, the “log2 ratio” value [8] was -1.57 (active) and the “log2 ratio” value [9] was 0.055.
